Results filed as inconclusive are left out. The source made the active and inactive calls. Calls follow the shape of the dose curve; as a rule, active = well fitted cell-killing curve with a large enough effect; inconclusive = small, poorly fitted or top-dose-only effect, or effect the other way; inactive = no such curve, though single readings can be large or run the other way.
Assay: Viability qHTS for spleen associated tyrosine kinase inhibitor (SYKi) naive MV4-11 cells (AID 1963823); also: nearly all actives have a fitted effect of over 40% in size
Details: MV4-11 AML viability, CellTiter-Glo luminescence, 72 h; series mostly up to 45 µM; viability (% of control): at the top concentration
In short: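 SYKi-naive MV4-11 AML cells, 500 per well, were exposed to library compounds for 72 hr at 37 C, 5% CO2. Viability was then read by CellTiter-Glo luminescence after 10 min at room temperature.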

| Structure (SMILES) | viability (% of control) |
| --- | --- |
| CC1OC(OC2C(OC3C(O[C@H]4CC[C@@]5(C)C(CC[C@]6(C)C5C(=O)CC5=C7CC(C)(C)CC(O)[C@]7(C)CC[C@]56C)C4(C)C)OC(C(=O)O)C(O)C3O)OCC(O)C2O)C(O)C(O)C1O (some centres undefined) | 77.2% [at 9.25 µM] (inactive) |
| CC1OC(OC2C(OC3C(O[C@H]4CC[C@@]5(C)C(CC[C@]6(C)C5CC=C5C7CC(C)(C)CC(O)[C@]7(C)CC[C@]56C)C4(C)C)OC(C(=O)O)C(O)C3O)OCC(O)C2O)C(O)C(O)C1O (some centres undefined) | 90.6% [at 9.25 µM] (inactive) |
| C=CC(C)(CC/C=C(\C)C(=O)OC)OC1OC(COC(=O)CC(C)(O)CC(=O)O)C(O)C(O)C1O (centres undefined) | 83.2% [at 17.3 µM] (inactive) |
| C[C@@H](c1ccccc1)N(C(N)=NC#N)c1cccc2ncccc12 | 69.5% (inactive) |
| CC(=O)O[C@@]1(C)C[C@@H](O)[C@]2(O)C=CO[C@@H](O[C@@H]3O[C@H](CO)[C@@H](O)[C@H](O)[C@H]3O)[C@@H]21 | 74.9% [at 17.3 µM] (inactive) |
| CC[C@H]1CN(c2nc(N)c(C(N)=O)nc2Cl)CCN1C1CCN(Cc2ccc(Cl)cc2)CC1 | 62.9% (inactive) |
| C=C1CCC(OC(C)=O)C2(C)CC3OC(=O)C(C)=C3CC12 (centres undefined) | 91.5% (inactive) |
| CC(=O)O[C@H]1C[C@@H](O)C(C)(C)C2C[C@@H](OC(C)=O)[C@@]3(C)C4=CCC(C(CO)CC(O)C5OC5(C)C)[C@]4(C)CCC3[C@]21C (some centres undefined) | 59.9% [at 17.3 µM] (inactive) |
| O=C(O)CC(=O)OC[C@H]1O[C@@H](Oc2ccc3c(c2)OC[C@H]2c4cc5c(cc4O[C@@H]32)OCO5)[C@H](O)[C@@H](O)[C@@H]1O | 88.1% [at 17.3 µM] (inactive) |

Source: PubChem BioAssay (NCATS)
